Reference: PubChem BioAssay AID720513 (Broad Institute, 2013)
Screen size: about 2,100 compounds; about 480 (23%) were called active. Inconclusive results (about 5%) are left out.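 The calls were made as follows: active = fitted curve reaches 40% activation at or below the top valid concentration, in every replicate test; inconclusive = replicate tests disagree on the call; inactive = the rest, including activity in the opposite direction.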 These entries were drawn from the full list. A call without a number means that no potency is given here. Potency and affinity values are given separately.

test: activators raising PGC1a acetylation in cells, dose response, cell-based, cherry-picked samples, set 6 (AID 720513); conditions: U2OS PGC1a acetylation AlphaLISA, overnight, 0 = neutral, -100 = inhibitor control; series mostly up to 19.5 µM;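 also: cells made to overexpress flag tagged PGC1a plus GCN5 acetyltransferase by viral infection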

Structure (SMILES)	outcome
CCOc1ccc2nnc(-c3ccc(Br)cc3)n2n1	inactive
CS(=O)(=O)Nc1ccc2c(c1)[C@@H]1C[C@H](CC(=O)N3CCc4ccccc4C3)O[C@@H](CO)[C@@H]1O2	inactive
Nc1ncc([N+](=O)[O-])c(N2CCCCCC2)n1	inactive
CCNC(=O)NC(=O)COc1ccccc1C#N	inactive
O=C1c2ccccc2-[n+]2ccc3c([nH]c4ccccc43)c21	inactive
Cc1[nH]c(=O)[nH]c(=O)c1S(=O)(=O)Nc1ccc(F)c(Cl)c1	inactive
CCc1ccc(NC(=O)CSc2nnc(-c3cnccn3)n2Cc2ccco2)cc1	inactive
CCn1c(SCC(=O)Nc2ccc(OC)c(OC)c2)nnc1-c1cccs1	inactive
COCC(=O)OCC(=O)Nc1cc(C(C)(C)C)nn1-c1ccccc1	inactive
CN1[C@@H]2CC(OC(=O)[C@H](CO)c3ccccc3)C[C@H]1[C@@H]1O[C@@H]12 (stereo not given in full)	inactive
CCOC(=O)C1CN(S(=O)(=O)c2ccc(C)cc2)c2cc(S(=O)(=O)CC)ccc2O1 (stereo not given)	inactive
CCOC(=O)C1CN(S(=O)(=O)c2ccccc2)c2cc(S(=O)(=O)CC)ccc2O1 (stereo not given)	inactive
Cc1cc2nc(/C=C/c3cccnc3)[nH]c2cc1C	inactive
COc1ccc(C2c3[nH]c4ccccc4c3C[C@H]3C(=O)N(c4ccccc4C(=O)N4CCC[C@@H]4C(=O)O)C(=O)N23)cc1 (stereo not given in full)	inactive
O=C(CCC1CCN(Cc2ccccc2Cl)CC1)NC1CC1	inactive
CC(=O)NC1CCN(CC(=O)Nc2nccs2)CC1	inactive
Cc1ccccc1Oc1cc(-n2ncc(Cl)c(Cl)c2=O)ncn1	inactive
O=C(Cc1ccccc1)Nc1ccc(Cl)cn1	inactive
CC(C)(C)NC(=O)Cn1nnc(-c2ccccc2NC(=O)c2ccco2)n1	inactive
Cc1noc(C)c1NC(=O)Nc1ccc2c(c1)C(=O)N([C@@H](C)CO)C[C@@H](C)[C@@H](CN(C)CC1CCCCC1)OCCCC[C@H](C)O2	inactive
COc1cc(CN2CCN(Cc3ccccc3C(F)(F)F)CC2)cc(OC)c1OC	inactive
COc1ccccc1CN1C[C@@H]2C[C@@H](c3cccc(C)n3)N3CCC[C@@]23C1=O	inactive
Cc1nc(C(C)N(C)Cc2nc(-c3ccc4c(c3)OCO4)no2)c(C)s1 (stereo not given)	inactive
CC(NC(=O)Nc1cccnc1)(C(F)(F)F)C(F)(F)F	inactive
CC(=O)c1cccc(NC(=O)Nc2cccnc2)c1	inactive

Structure (SMILES)	outcome
C#CC(CC)(CC)NC(=O)c1ccc(Br)s1	inactive
COc1ccccc1C#Cc1ccc2c(c1)O[C@@H](CN(C)Cc1cccnc1)[C@H](C)CN([C@H](C)CO)S2(=O)=O	inactive
OC(c1cc(C(F)(F)F)nc2c(C(F)(F)F)cccc12)C1CCCCN1 (stereo not given)	inactive
Cc1ccc(-c2cnc3c(c2)C(=O)N([C@H](C)CO)C[C@H](C)[C@@H](CN(C)C)O3)cc1	inactive
C[C@@H](C(=O)Nc1cc(C(F)(F)F)ccc1N1CCOCC1)N1C(=O)C2CC=CCC2C1=O (stereo not given in full)	inactive
C[C@@H]1CCCCO[C@H](CN(C)Cc2ccc(Cl)c(Cl)c2)[C@H](C)CN([C@@H](C)CO)C(=O)c2cc(NC(=O)Nc3ccc(F)cc3)ccc2O1	inactive
CCCCn1c(SCC(=O)NCc2ccc3c(c2)OCO3)nnc1C(CC)N(C)C (stereo not given)	inactive
COc1cc2cc(C)c3nnc(SCC(=O)Nc4cc(C)on4)n3c2cc1OC	inactive
Cc1nc2ccccn2c1C(=O)/C=C/c1ccc(F)cc1	inactive
CN(C)C(=O)c1ccc(-c2ccc([C@H]3[C@H]4CN(C(=O)CC5CC5)CC(=O)N4[C@H]3CO)cc2)cc1	inactive
O=C(CCN1CCc2ccccc2C(c2ccccc2)C1)c1ccc2c(c1)OCCO2 (stereo not given)	inactive
O=C(O)c1ccc2c(c1)OCCCO2	inactive
CCC(C)NC(=O)c1ccc2c(SCC(=O)O)c3c(nc2c1)CCCC3 (stereo not given)	inactive
COc1cccc(C(=O)CSc2nnc(CNS(=O)(=O)c3ccc(C)cc3)n2C)c1	inactive
C[C@@H]1CN([C@@H](C)CO)C(=O)c2cc(NC(=O)CCCN(C)C)ccc2O[C@@H](C)CCCCO[C@@H]1CN(C)Cc1ccc(C(F)(F)F)cc1	inactive
CC1=CC=CC2=NC(=O)CC(C)(C(=O)N(CC(=O)NC3CCCC3)c3ccccc3C)N12 (stereo not given)	inactive
Cn1c(=O)cc(OCCCC(=O)NC2CCCC2)c2ccccc21	inactive
c1nc(NC2CCCCCC2)c2[nH]cnc2n1	inactive
CCOc1cc(C)c(S(=O)(=O)N2CCCC2)cc1C	inactive
O=C(Nc1cccc(F)c1)C1CCN(S(=O)(=O)c2cccc3nonc23)CC1	inactive
CCOc1ccc(S(N)(=O)=O)cc1-c1nc2c(C(C)(C)C)nn(C)c2c(=O)[nH]1	inactive
O=C(CC1CC1)N[C@@H]1CC[C@@H](CCNS(=O)(=O)c2ccc(Cl)cc2)O[C@@H]1CO	inactive
O=C(NCc1ccco1)c1ccc(Cn2c(=O)c3ccccc3n(Cc3ccc(Cl)cc3)c2=O)cc1	inactive
Cc1cccn2c(=O)c3cc(C(=O)NCc4ccco4)c(=N)n(CCc4ccccc4)c3nc12	inactive
Cc1ccc(S(=O)(=O)N2CCCC(C(=O)NCCC3=CCCCC3)C2)cc1 (stereo not given)	inactive
